# Out of some 420,000 compounds screened, about 64,000 (15%) were called active. Not shown: some 27% with an inconclusive outcome. Not all results are given here. Unmarked numbers belong to inactive results. Calls follow the shape of the dose curve; as a rule, active = well fitted inhibition curve with a large enough effect; inconclusive = small, poorly fitted or top-dose-only effect; inactive = flat fitted curve, though single readings scatter.
# Test: qHTS for Inhibitors of human tyrosyl-DNA phosphodiesterase 1 (TDP1): qHTS in cells in absence of CPT; also: nearly all actives have a fitted effect of over 55% in size
# Settings: DT40 Tdp1-/- hTDP1 cells, no CPT, ATP luminescence, 48 h; activity change, negative = growth inhibition: at 46.2 µM (top of the series)
# Summary of the method: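 Camptothecin absent (DMSO only). Human TDP1-complemented DT40 knockout cells, 400 cells/well, 37 °C for minimum 48 hr; ATP measured via CellTiter-Glo, 30 min dark incubation, luminescence.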
# % is scaled to controls: 0 for no effect and ±100 for the full control effect; potency is read from the fitted curve at half-maximal effect.
Structure (SMILES),Potency,"activity change, negative = growth inhibition"
CCCCn1c(SCC(=O)N2CCC(C(=O)OCC)CC2)nc2cc(S(N)(=O)=O)ccc21,,-11.5%
Cc1ccc(S(=O)(=O)N(C)C)cc1NC(=O)COC(=O)/C=C/c1cccs1,,-17.8%
C=C(C)Cn1c(N2CCN(CC)CC2)nc2c1c(=O)[nH]c(=O)n2C,,-6.62%
CCCCCCCCCCOC(=O)Cn1c(COc2cccc(OC)c2)[n+](C)c2ccccc21,2.31 µM (active),
COc1ccc(N2CCN(C(=O)c3ccc(N4CCCCS4(=O)=O)cc3)CC2)cc1,,-14.6%
CC(C)c1ccc(C2C(C(=O)c3ccco3)=C(O)C(=O)N2CC2CCCO2)cc1 (configuration not stated),,-77.9% (active)
Cc1ccc(S(=O)(=O)N2CCC(C(=O)OCC(=O)N3CC(=O)Nc4ccccc43)CC2)cc1,inactive,
Cc1cccc(OCCNC(=S)NC(=O)c2cccnc2)c1,,-8.96%
O=C(NCCc1ccccn1)c1ccc(COc2ccccc2)o1,inactive,
Cc1ccc(/C=N\n2c(-c3ccccc3)n[nH]c2=S)s1,,-20.4%
CCCNC(=O)NC(=O)COC(=O)CC(NC(N)=O)c1ccc(Cl)cc1 (configuration not stated),inactive,
CC(C)(C)CC(=O)Nc1nnc(SCC(=O)NCc2cccs2)s1,,-21.9%
COc1ccc(C(=O)NCC[N+](C)(C)C)cc1,,25.2%
CNC(=O)COc1ccc(S(=O)(=O)Nc2ccccc2)cc1,,-7.11%
CCOC(=O)N/N=C1\CC(C)S(=O)(=O)c2ccc(Cl)cc21 (configuration not stated),,-29.5%
CCOC(=O)c1ccc(COC(=O)c2cc(=O)[nH]c3ccccc23)o1,,5.73%
Cc1ccc(S(=O)(=O)N2CCOCC2)cc1NC(=O)COC(=O)c1cnccn1,,8.82%
FC(F)(F)c1nnc2c3ccccc3c(Cl)nn12,6.51 µM (active),
Nc1nc(SCCOc2ccccc2)n[nH]1,,-7.09%

Structure (SMILES),Potency,"activity change, negative = growth inhibition"
O=C(O)Cc1sc(-c2ccc(C(=O)O)cc2)nc1-c1ccccc1,,1.9%
c1ccc(Cn2nnc3c(N4CCCCC4)ncnc32)cc1,8.91 µM (active),
CCOc1ccc(/C=N/NC(N)=S)cc1,16.4 µM (active),
c1ccc(C(c2ccccc2)N2CCN(Cc3nnnn3C3CCCCC3)CC2)cc1,20.6 µM (active),
Cc1cc(C)c(C)c(S(=O)(=O)Nc2cccnc2)c1C,,-12.7%
Brc1ccc(-c2nn[nH]n2)cc1,,-10.9%
Cc1ccc(NC(=O)CSCC(=O)Nc2sccc2C#N)cc1,,1.64%
COCCNC(=O)c1snc2ccc(Cl)cc12,,-21.8%
Cn1c2c(c(=O)n(C)c1=O)CN(Cc1ccco1)CN2,,4.5%
COc1ccccc1NC(=O)N(O)C1(C#N)CCCCC1,,-4.03%
Cc1nnsc1S(=O)(=O)Cc1ccccc1Cl,,1.81%
CCOc1ccc(S(=O)(=O)Nc2ccc(S(=O)(=O)Nc3cc(OC)ccc3OC)cc2)cc1,,-2.25%
Cc1n[nH]c(=O)c2c(NC(=O)CSc3ccccc3F)oc(C)c12,,-3.84%
CCOc1ccc(S(=O)(=O)N2CCC(c3ccccc3)CC2)cc1C(=O)O,,9.36%
O=C(COc1ccc([N+](=O)[O-])cc1Cl)Nn1cnnc1,,2.52%
CC(C)C12CN3CC(C(C)C)(CN(C1)C3c1ccc(OCc3ccccc3)cc1)C2=O (configuration not stated),,1.91%
CCCC(=O)N1CCc2[nH]c3ccccc3c2C1,,-23.5%
Cc1ccc(S(=O)(=O)N2CCN(c3ccccc3)CC2)cc1C,,3%
C[N+]1(CCNC(=O)/C=N/O)CCCCC1,,-2.55%

Structure (SMILES),Potency,"activity change, negative = growth inhibition"
Cc1cc(NC(=O)c2ccccc2C)no1,,6.48%
Cc1ccc(C(=O)N/C(=C/c2cccs2)C(=O)N2CCCCC2)cc1,,-18.2%
C=C(C)Cn1c(N2CCCC2)nc2c1c(=O)[nH]c(=O)n2C,,-7.42%
CN1CCN(c2ccccc2NC(=O)COc2ccc(C3CCCCC3)cc2)CC1,16.4 µM (active),
NC(=O)C1CC=CCC1C(=O)OCC(Cl)=C(Cl)Cl (configuration not stated),,4.67%
COc1ccc(Br)cc1C(=O)NC(=S)Nc1cc(-c2nc3ccccc3[nH]2)ccc1C,14.6 µM (active),
Cc1ccc2[nH]c(=O)c(CN(C)S(=O)(=O)c3cccc4nonc34)cc2c1,,4.78%
COc1cccc(Nc2nnc(SCC(=O)N3CC(=O)Nc4ccccc43)s2)c1,,-29.2%
Cc1ccccc1CNC(=O)C1CCCN(S(=O)(=O)N(C)c2ccc(F)cc2)C1 (configuration not stated),18.4 µM (active),
Cc1cc2c(cc1C)C(c1cccc(OC(C)C)c1)CC(=O)N2 (configuration not stated),23.1 µM (active),
Cc1cc(C)c2c(=O)[nH]c(SCC(=O)Nc3ccc(Br)cc3)nc2n1,,-37.2%
CC1CCN(Cc2nc(-c3ccc(Cl)cc3)no2)CC1,,-13.3%
O=C(COC(=O)/C=C/c1cccs1)NC1CCCCC1,,16.1%
COc1ccc(NC(=O)C2=CC(c3ccc(OC)c(OC)c3)=NS(=O)(=O)N2C)cc1,23.1 µM (active),
CCOC(=O)CC1C(=O)NCCN1C(=O)COc1ccc(Br)cc1C (configuration not stated),,-1.36%
N#Cc1nc(/C=C/c2ccc(F)cc2)oc1NC1CCCCC1,,-30%
Cc1cc([N+](=O)[O-])nn1Cc1ccc(F)cc1,,-28%
O=C(CN1C(=O)NC2(CCOc3ccccc32)C1=O)Nc1cccc([N+](=O)[O-])c1 (configuration not stated),20.6 µM (active),
O=C(COc1ccccc1F)Nc1nc(-c2ccccn2)cs1,4.61 µM (active),

# Source: PubChem BioAssay AID686978 (National Center for Advancing Translational Sciences (NCATS), 2013)
